Hits are enriched below; roughly 3.7% of the tested compounds scored in any of these assays.
FMDV antiviral = High Throughput Screening for Foot and Mouth Disease Virus Antivirals; FMDV antiviral cell-based qHTS; Potency, µM (series often up to 57.9 µM), actives largely listed as inhibitors; actives 1.2% (n = 410,000); calls by dose curve; tested in HEK293T cells; also: read-out not given here; nearly all actives have a fitted effect of over 45% in size
RE007 growth inh = qHTS Assay for Inhibitors of the HIV-1 protein Vpr | Potency, µM (highest dose often 92.2 µM), most hits filed as inhibitors | actives 0.21% (n = 360,000) | S. pombe RE007 Vpr strain, BacTiter-Glo ATP luminescence, 24 h | AID 651644, 2012; active = well fitted falling curve with a large enough effect; inconclusive = small, poorly fitted or top-dose-only effect; inactive = no such curve, though single readings can be large or run the other way; also: nearly all actives have a fitted effect of over 50% in size
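Fission yeast RE007 carrying one integrated HIV-1 vpr copy, seeded at OD 0.01 in PMG+AL medium with 23 nL pinned compound. Grown 24 h at 30 degrees; viability read by BacTiter-Glo luminescence after 5 min.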
Sm TGR inh = qHTS Assay for the Inhibitors of Schistosoma Mansoni Peroxiredoxins | purified TGR, DTNB reduction, TNB absorbance 405 nm | Potency, µM (highest dose often 114 µM), most hits filed as inhibitors | actives 3% (n = 360,000) | AID 485364, 2010; also: nearly all actives have a fitted effect of over 60% in size
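Kinetic colorimetric format: TGR-catalysed, NADPH-driven DTNB reduction monitored via TNB absorbance. Enzyme dispensed at 20 nM; compound exposure 15 min at room temperature before reaction start.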
Tb PYK inh = qHTS of Trypanosoma Brucei Inhibitors; pyruvate kinase (Trypanosoma brucei), Q57TT1; TbPYK enzyme, Kinase-Glo Plus ATP luminescence, 45 min; Potency, µM (series often up to 76.8 µM), usual class: inhibitors; actives 0.12% (n = 410,000); AID 624173, 2012; also: nearly all actives have a fitted effect of over 50% in size
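ADP (130 uM final) triggers the TbPYK reaction after compound addition; incubation is 45 min at room temperature. Kinase-Glo Plus is then added and luminescence imaged. Normalized data are fitted to concentration-effect curves.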
A number is an active result; - = inactive; ? = inconclusive; . = no result given. Unless noted, calls follow the shape of the dose curve; as a rule, active = well fitted curve in the direction sought with a large enough effect; inconclusive = small, poorly fitted or top-dose-only effect, or another doubt; inactive = no such curve, though single readings can be large; an effect the other way counts as inactive or inconclusive.

SMILES	FMDV antiviral	RE007 growth inh	Sm TGR inh	Tb PYK inh
O=C(N/N=C/c1c(O)n(C2CCCCC2)c(=S)[nH]c1=O)c1ccccc1	-	-	-	-
O=c1[nH]c(=S)n(C2CC2)c(O)c1/C=N/Nc1ccccc1	-	-	20µM	-
CC(=O)c1c2c3c(cccc3n(C)c1=O)C(=O)c1ccccc1-2	-	-	8.9µM	-
CCOC(=O)N1CCC(NC(=O)c2ccc3c(c2)N(Cc2ccccc2C)C(=O)c2ccccc2S3=O)CC1 (centres undefined)	-	.	-	-
CS(=O)(=O)c1ccc(S(=O)CC(=O)Oc2ccc(Cl)cc2)c([N+](=O)[O-])c1 (centres undefined)	35µM	-	1.6µM	-
Cc1ccc(Oc2nc3c(c(=O)n(Cc4ccccc4F)c(=O)n3C)n2C)cc1	20µM	-	-	-
CC(C)NC(=O)c1cc(-c2ccco2)nn1-c1ccc(Cl)cc1	-	-	2.8µM	?
CCCCn1nnc(NC(=S)NC(=O)c2ccc(OCC)c([N+](=O)[O-])c2)n1	-	-	40µM	-
C=C1C(=O)OC2C=C(C)CCC=C(C)CCC12 (centres undefined)	-	.	.	.
Cc1ccc(NC(=O)c2cc(S(=O)(=O)N(C)C3CCCCC3)ccc2F)cc1C	-	.	-	-
COc1ccc(N2C(=O)CC(N3CCN(c4ccccc4)CC3)C2=O)cc1 (centres undefined)	-	-	-	-
Cc1cccc2cc(C(c3nnnn3Cc3ccc4c(c3)OCO4)N3CCCC3)c(=O)[nH]c12 (centres undefined)	-	-	11µM	-
CC(C)CN1CCCC2(CCN(C(=O)c3cccc(F)c3)CC2)C1	-	.	.	-
Cc1ccc(Cl)cc1NC(=O)CCn1c(=O)c2cccn2c2cccnc21	-	.	-	-
CCC1CCCCN1C(=O)c1nn(-c2ccc(C)cc2)c(=O)c2c1c1ccccc1n2C (centres undefined)	?	.	-	-
O=C1CCN(c2ccc([N+](=O)[O-])cc2F)CC1	-	-	39.8µM	-
Cc1cccc(-c2nc(CS(=O)CC(=O)NCCc3ccccc3)c(C)o2)c1 (centres undefined)	-	-	-	-
COC(=O)c1c(C)oc(C)c1S(=O)(=O)N(Cc1ccccc1)C(C)C	?	-	32µM	-
O=C(NCc1ccc2c(c1)CCN2C(=O)c1ccncc1)c1cccc(Cl)c1	-	.	-	-
COc1cccc(NC(=O)C2C3C=CC(O3)C2C(=O)NCc2cccnc2)c1 (centres undefined)	-	-	50.1µM	-
CCOC(=O)c1ccc(NC(=O)CSc2nc3c(cc2C#N)N2CCC3CC2)cc1	13µM	.	-	-
CC1(C)C(=O)C=C[C@]2(C)C1CC(=O)[C@]1(C)C2CC[C@@]2(C)C(c3ccoc3)OC(=O)C3O[C@@]321 (some centres undefined)	18µM	.	.	.
O=C(/C=C/c1ccc(Cl)cc1)NCCCN1CCOCC1	-	-	-	-
CCOc1ccc(N=C(C)Nc2ccc(OCC)cc2)cc1	.	.	.	-
CCOCCOC(=O)c1[nH]c2c(c1C)C(=O)CC(c1cc(OC)c(OC)c(OC)c1)C2 (centres undefined)	28µM	-	-	-
SMILES	FMDV antiviral	RE007 growth inh	Sm TGR inh	Tb PYK inh
CN=c1sc(C(=O)Nc2cccc(Cl)c2)cc(=O)n1C	-	-	-	20µM
O=C(CCN1CCc2ccccc2C1)c1ccc2c(c1)OCCO2	-	7.9µM	0.28µM	-
Cc1ccc(-c2nc3c(c(SCC(=O)N4CCOCC4)n2)Cc2c(CO)cnc(C)c2O3)cc1	-	-	35.5µM	-
C/C=C\C=C/C(=O)Nc1cccc(C2=NOC3(C2)C[C@H](C(N)=O)N(C(=O)c2ccc(OC)cc2)C3)c1 (some centres undefined)	-	-	1.78µM	-
Cc1ccc(-c2nc(CS(=O)CC(=O)NCc3ccc(Cl)cc3)c(C)o2)cc1 (centres undefined)	-	-	?	-
CCOC(=O)C1=C(O)c2ccccc2C(=O)/C1=C\c1ccc(C)cc1	28µM	?	3.5µM	?
CC(=O)c1ccc(NC(=O)CSc2cn(CC(=O)N(C(C)C)C(C)C)c3ccccc23)cc1	-	.	-	-
COCCN(C)Cc1cn(-c2ccc(F)cc2F)nc1-c1ccccc1C	-	-	5µM	-
COc1ccccc1Nc1nc(-c2c(C)nc3ncccn23)cs1	14µM	-	-	-
Cc1nc2ccc(C(=O)N3CCc4c(cnc(C)c4CNC(=O)/C=C/c4cccs4)C3)cc2nc1C	-	.	.	.
c1ccc(C2=NNC(=NCc3ccc4c(c3)OCO4)SC2)cc1	-	-	-	-
CCCSc1nnc(NC(=O)Nc2ccc(F)cc2)s1	-	-	89.1µM	-
c1cncc(CNc2cc(-c3ccoc3)ncn2)c1	-	.	.	.
Cc1ccc2nc(COc3cccc(NC(=O)COc4ccc(F)cc4)c3)cc(=O)n2c1	-	.	-	-
S=C(NCc1ccncc1)Nc1ccc(Br)cc1	-	-	28.2µM	-
Cc1cc(CN2CCCC(N3CCc4ccccc4C3)C2)cc(C)c1O (centres undefined)	-	-	45µM	-
CSc1nnc(N2C(=O)C(O)=C(C(=O)c3ccco3)C2c2ccc(F)cc2)s1 (centres undefined)	-	-	50.1µM	-
Cc1ccc(-n2cc(CNCCN3CCOC3=O)c(-c3cccc(C)c3)n2)cc1	-	-	22µM	-
Cc1ccc(S(=O)(=O)c2nc(-c3ccc(F)cc3)oc2N2CCN(c3ccccc3)CC2)cc1	-	.	-	-
Cc1cc(O)c(C(=O)/C=C/c2ccccc2Br)c(=O)o1	11µM	-	-	-
Cn1cc(NC(=O)c2cc(NC(=O)c3cc(NC=O)cn3C)cn2C)cc1C(=O)NCCC(=N)N	.	.	14µM	-
CCOc1ccccc1NC(=O)CCc1c(C)nc2cc(-c3ccccc3)nn2c1C	-	.	-	-
COc1ccc(/C=C2\Cc3ccccc3C2=O)cc1OC	-	-	-	-
CCCCC(=O)N/N=C/c1c(O)n(C2CC2)c(=S)[nH]c1=O	-	-	-	-
c1cnc(N2CCN(c3nc4ccccc4n4cnnc34)CC2)nc1	-	-	-	-
SMILES	FMDV antiviral	RE007 growth inh	Sm TGR inh	Tb PYK inh
Cc1cccc(N2C(=O)NC(=O)/C(=C/c3cc4c(cc3[N+](=O)[O-])OCO4)C2=O)c1	?	-	2.2µM	?
CC(=O)Nc1ccc2nc(-c3ccncc3)[nH]c2c1	-	-	-	-
COc1cccc(-n2cc3c(=O)n(C)c(=O)n(C)c3c2)c1	-	-	45µM	-
Cc1ccc2occ(CN3CCN(c4ccccc4)CC3)c(=O)c2c1	-	-	25µM	-
Cc1ccc(NC(=O)c2c(C)oc3ncn(C)c(=O)c23)cc1F	-	.	-	-
O=C(CS(=O)c1ccccc1[N+](=O)[O-])Oc1ccc(Br)cc1 (centres undefined)	-	?	25µM	-
O=C(COC(=O)C1(c2ccc(F)cc2)CCCC1)NCc1ccc2c(c1)OCO2	40µM	-	-	-
C=CCn1c(O)c(C=NCCN2CCNCC2)c(=O)[nH]c1=O	-	-	-	-
CC[n+]1ccc(/C=C2\Sc3ccccc3N2CCCS(=O)(=O)[O-])c2ccccc21	-	-	.	-
C=CCN=C1NN=C(c2ccc3c(c2)OCCO3)CS1	8.9µM	-	-	-
